# Results published in the supplement of paper PMC11417369.
# Whole data set: some 25,000 sequences, median “ln(normalized median fluorescence intensity)” near 9.3, cut for the highest 2% near 10. This is one part of a sample in which the highest values are shown more often than they occur.
# Test system: PF3D7_0420300 AP2 domain 1 (GST-tagged)
# Test: gcPBM binding intensity (ln(normalized median fluorescence intensity)); higher = stronger DNA binding
# Method in brief: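 Binding intensity is defined as the maximum Masliner-normalised natural-log median intensity across replicate spots for either probe orientation. It was measured on an Agilent 4 × 180k array of primer-extended double-stranded 36-bp intergenic genomic probes and negative controls, to which GST-tagged P. falciparum DNA-binding domains made in E. coli were applied for 1 h in 1× PBS with 1% milk, 0.2 mg/ml BSA, 0.5% salmon testes DNA and 0.03% Triton X-100. Detection was by Alexa488 anti-GST antibody and scanning at 488 nm.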
row,Sequence,gcPBM binding intensity (ln)
1,CATATAAAAATGTGCACACACACACCCATATATATT [CACACA_site1526],10.2
2,ATTTTTTGGAAAAGAAGTACAATGGATTTATACGTT [XGTACX_site891],9.09
3,ATATATATATATAACACACGCAAAAAAATTAAATAA [CACACA_site1400],9.69
4,ACCACCATATAACATACATGCATCTTTTTTCCCTTC [TGCATGCA_site583],9.79
5,TATGTATAATTATTTTGTACTTATTAAATTTTTTTT [XGTACX_site5413],9.18
6,CATATATAAAAAAACACACACATATATATATATATA [CACACA_site1195],9.63
7,AATATGAACAGACACACACACACAAAAAAAAAAAAA [CACACA_site2012],10
8,ATAACTTGTATATATACACACACACCCTTTCTTTTT [CACACA_site8600],10.1
9,AATTAAAAAAAATACACACACACATACACATATATA [CACACA_site3298],10.2
10,GGCCCAACTTCTTCTGACGAAAACGTAAATTGTGTG [XGTACX_negctrl_site533],9.22
11,TATTAATTCATTTTTTTTTTTTTTTTTTTTTTTTTT [CACACA_negctrl_site1215],9.13
12,AATAAAAAAGAATATACACACATAAATATAAAATAT [CACACA_site683],9.9
13,ATTTATTTATATAATACACACAAATATCTTAATGAA [CACACA_site6064],9.39
14,ATTTTTTTCATAGACACACACAATATATCTGTTTCC [CACACA_site3023],9.83
15,TAGTAGTTATCACTAACATGCAATAATATTATTTAA [TGCATGCA_site161],9.08
16,GGGAGAAATTTATACATACACACATATATATATTAT [CACACA_site4039],9.62
17,AAAAATAAAGGATATACACACTAATTATATATATAT [CACACA_site5550],9.51
18,TTATTTAAACAAATCACACACAAATATATATACATA [CACACA_site2019],9.71
19,TATATATATAATATTGCACACAAAATTAAAAGTAAA [CACACA_site7889],9.47
20,ATTATAAACCATAATTAACACACAAAATAAGTTACA [CACACA_site9057],9.75
21,TTTCCCCCATATAATGAACACACACCCTCCTCATAA [CACACA_site8110],9.85
22,CGCGCCCAGAAACACACACACACACCGATATATATA [CACACA_site5250],10.3
23,ATATAAAGAAAAGGAACACACAAATATATATATATA [CACACA_site463],9.57

row,Sequence,gcPBM binding intensity (ln)
1,TATACTCAGAAACACACACACACACCCAAAAAAAAA [CACACA_site4434],9.97
2,TTATCCTTGTAACAATGTACACATTATTTAATACTT [XGTACX_site1830],9.29
3,ATTTCATACAGACACACACACAAACAAACATATATA [CACACA_site979],10.1
4,AAAAAACAGACATACACACACACACGGATATTTATA [CACACA_site7570],10.3
5,TGTTTCTTATTTTTTTCACACACTAAACATTTCAAA [CACACA_site2218],9.62
6,AAACATTTACTATATTGTACTTAAGATCTTATCGTA [XGTACX_site3919],9.06
7,ATTACATTAATAAGAGTGCATTATATAAGTTTTATG,9.2
8,TTGATTTCATTTTAAGTGCATAACTAATATTATATA [GTGCAC_site9713],9.14
9,TTCATTCAAATTAACGTGCACATTATTAGTAAAAAC,9.08
10,TATGTGCACCCATATACACACACAAATACAATGATA [CACACA_site8295],9.81
11,CAAGCACAGAAACACACACACACACCGACACAGACA [CACACA_site4359],10.2
12,TACAAACAGACATATACACACAAAAAAAAAATAAAA [CACACA_site2562],9.91
13,CACTAAAATAGACACACACACACACGGATATAAATA [CACACA_site7873],10.3
14,TACCCTGATCGGCATGCATGTAAGTAACAAATATAT [TGCATGCA_site153],9.22
15,AAAAAAATAATCATCACACACGGAGAATGTCCAATA [CACACA_site5305],9.6
16,GACATTGATACCAGTAGTACCTATAGATGTTTGTTT [XGTACX_site5736],9.55
17,CATATTAAAAATACATGTACATATATATTTAATATA [XGTACX_site8580],9.08
18,TAAAAAATATAAACTGCACACACAAAAAAAAAAGAG [CACACA_site8379],10.2
19,ATTAAATATATTTTGCGTACACAAAAAAATACGTTC [XGTACX_site3862],9.15
20,AAAGAAAGAAAGAATACACACACACCGATATATATA [CACACA_site9246],10.2
21,AGAAATTATAAATACCTACACACTTATCAAAATAAA [CACACA_site2264],9.55
22,AACAAACACAGACACACACACACACCCAAATGATTA [CACACA_site2431],10.2
